Source: PubChem BioAssay AID1159580 (chemical genetic matrix, 2015)
Among all 5,500 compounds or so, about 2,000 (36%) were called active. Roughly 18% stayed inconclusive and do not appear here. No stated cut-off is given here; in the data, active means normalized growth mostly below about 0.91 (no sharp cut-off); inconclusive means no clear call, values can overlap the other calls; inactive means mostly above about 0.92. Some of the results follow.

Assay: chemical genetic growth profiling, strain panel (AID 1159580);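 further: tested at 20 µM; growth read once vehicle control cultures reached saturation at 30 °C; 1 = growth at the plate median or of vehicle wells; lower values mean less growth of the strain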
Details: growth OD

Measured: normalized growth

C=C1C(=O)OC2CC1C(OC(C)=O)C/C(C)=C/CC/C(C)=C/CC[C@]2(C)O (stereo partly specified)
inactive: S. cerevisiae deletion strains, locus YJR043C, strain POL32, active compounds read low 1.04 | S. cerevisiae deletion strains, locus YJR075W, strain HOC1, active compounds read low 0.999 | S. cerevisiae deletion strains, locus YKL009W, strain mrt4, active compounds read low 0.998 | S. cerevisiae deletion strains, locus YKL068W, active compounds read low 1.01 | S. cerevisiae deletion strains, locus YKL085W, strain MDH1 (second series), active compounds read low 0.99 | S. cerevisiae deletion strains, locus YKL085W, strain MDH1, active compounds read low 0.99 | S. cerevisiae deletion strains, locus YKL160W, strain elf1, active compounds read low 0.982 | S. cerevisiae deletion strains, locus YKR001C, strain vps1, active compounds read low 1.02 | S. cerevisiae deletion strains, locus YKR026C, strain gcn3, active compounds read low 0.997 | S. cerevisiae deletion strains, locus YKR091W, strain srl3, active compounds read low 0.981 | S. cerevisiae deletion strains, locus YLL001W, strain dnm1, active compounds read low 0.973 | S. cerevisiae deletion strains, locus YLL026W, active compounds read low 0.987 | S. cerevisiae deletion strains, locus YLL041C, strain sdh2, active compounds read low 0.993 | S. cerevisiae deletion strains, locus YLR027C, strain aat2, active compounds read low 1.01 | S. cerevisiae deletion strains, locus YLR039C, strain RIC1, active compounds read low 0.894 | S. cerevisiae deletion strains, locus YLR058C, strain SHM2, active compounds read low 1.02 | S. cerevisiae deletion strains, locus YLR102C, strain apc9, active compounds read low 1.02 | S. cerevisiae deletion strains, locus YLR221C, strain rsa3, active compounds read low 1.03 | S. cerevisiae deletion strains, locus YLR258W, strain gsy2, active compounds read low 1 | S. cerevisiae deletion strains, locus YLR262C, strain YPT6 (second series), active compounds read low 0.916 | S. cerevisiae deletion strains, locus YLR262C, strain YPT6, active compounds read low 0.858 | S. cerevisiae deletion strains, locus YLR268W, strain sec22, active compounds read low 1 | S. cerevisiae deletion strains, locus YLR320W, strain mms22, active compounds read low 1.03 | S. cerevisiae deletion strains, locus YLR330W, strain CHS5, active compounds read low 1.03 | S. cerevisiae deletion strains, locus YLR342W, strain FKS1 (second series), active compounds read low 0.993 | S. cerevisiae deletion strains, locus YLR342W, strain FKS1, active compounds read low 0.995 | S. cerevisiae deletion strains, locus YLR357W, strain rsc2, active compounds read low 1.02 | S. cerevisiae deletion strains, locus YLR370C, strain arc18, active compounds read low 0.998 | S. cerevisiae deletion strains, locus YLR371W, strain rom2, active compounds read low 1.02 | S. cerevisiae deletion strains, locus YLR384C, strain iki3, active compounds read low 0.997 | S. cerevisiae deletion strains, locus YLR418C, strain cdc73, active compounds read low 1.06 | S. cerevisiae deletion strains, locus YML016C, strain PPZ1, active compounds read low 1.01 | S. cerevisiae deletion strains, locus YML032C, strain rad52, active compounds read low 1.01 | S. cerevisiae deletion strains, locus YML120C, strain ndi1, active compounds read low 0.99 | S. cerevisiae deletion strains, locus YML124C, strain tub3, active compounds read low 1.01 | S. cerevisiae deletion strains, locus YMR058W, strain fet3, active compounds read low 0.99 | S. cerevisiae deletion strains, locus YMR078C, strain ctf18, active compounds read low 1.01 | S. cerevisiae deletion strains, locus YMR125W, strain sto1, active compounds read low 0.973 | S. cerevisiae deletion strains, locus YMR129W, active compounds read low 0.997 | S. cerevisiae deletion strains, locus YMR205C, strain PFK2, active compounds read low 0.985 | S. cerevisiae deletion strains, locus YMR223W, strain ubp8, active compounds read low 1 | S. cerevisiae deletion strains, locus YMR231W, strain pep5, active compounds read low 0.976 | S. cerevisiae deletion strains, locus YMR263W, strain SAP30, active compounds read low 1.01 | S. cerevisiae deletion strains, locus YMR307W, strain GAS1, active compounds read low 0.977 | S. cerevisiae deletion strains, locus YNL067W, strain RPL9B, active compounds read low 1.01 | S. cerevisiae deletion strains, locus YNL071W, strain lat1, active compounds read low 0.996 | S. cerevisiae deletion strains, locus YNL128W, strain TEP1, active compounds read low 1.03 | S. cerevisiae deletion strains, locus YNL153C, strain GIM3, active compounds read low 1.04 | S. cerevisiae deletion strains, locus YNL209W, strain ssb2, active compounds read low 0.991 | S. cerevisiae deletion strains, locus YNL233W, strain BNI4, active compounds read low 1.02 | S. cerevisiae deletion strains, locus YNL248C, strain rpa49, active compounds read low 0.988 | S. cerevisiae deletion strains, locus YNL250W, strain rad50, active compounds read low 1.04 | S. cerevisiae deletion strains, locus YNL271C, strain bni1, active compounds read low 1.02 | S. cerevisiae deletion strains, locus YNL298W, strain CLA4, active compounds read low 1.01 | S. cerevisiae deletion strains, locus YNL307C, strain MCK1, active compounds read low 1.03 | S. cerevisiae deletion strains, locus YNL322C, strain KRE1 (second series), active compounds read low 1.01 | S. cerevisiae deletion strains, locus YNL322C, strain KRE1, active compounds read low 1 | S. cerevisiae deletion strains, locus YNR049C, strain mso1, active compounds read low 0.994 | S. cerevisiae deletion strains, locus YNR052C, strain pop2, active compounds read low 1.01 | S. cerevisiae deletion strains, locus YOL012C, strain htz1 0.807 | S. cerevisiae deletion strains, locus YOL147C, strain pex11, active compounds read low 1.03 | S. cerevisiae deletion strains, locus YOR001W, strain rrp6, active compounds read low 1.01 | S. cerevisiae deletion strains, locus YOR061W, strain CKA2, active compounds read low 1.02 | S. cerevisiae deletion strains, locus YOR069W, strain VPS5, active compounds read low 1.01 | S. cerevisiae deletion strains, locus YOR070C, strain gyp1, active compounds read low 0.995 | S. cerevisiae deletion strains, locus YOR080W, strain dia2, active compounds read low 1.01 | S. cerevisiae deletion strains, locus YOR083W, strain WHI5, active compounds read low 0.985 | S. cerevisiae deletion strains, locus YOR106W, strain vam3, active compounds read low 1 | S. cerevisiae deletion strains, locus YOR136W, strain idh2, active compounds read low 1.02 | S. cerevisiae deletion strains, locus YOR144C, strain elg1, active compounds read low 1.02 | S. cerevisiae deletion strains, locus YOR184W, strain ser1, active compounds read low 1.02 | S. cerevisiae deletion strains, locus YOR265W, strain rbl2, active compounds read low 0.996 | S. cerevisiae deletion strains, locus YOR270C, strain vph1, active compounds read low 0.937 | S. cerevisiae deletion strains, locus YOR290C, strain snf2, active compounds read low 0.961 | S. cerevisiae deletion strains, locus YOR316C, strain cot1, active compounds read low 1.01 | S. cerevisiae deletion strains, locus YPL051W, strain arl3, active compounds read low 1.01 | S. cerevisiae deletion strains, locus YPL078C, strain atp4, active compounds read low 0.96 | S. cerevisiae deletion strains, locus YPL106C, strain sse1, active compounds read low 0.991 | S. cerevisiae deletion strains, locus YPL240C, strain hsp82, active compounds read low 1 | S. cerevisiae deletion strains, locus YPL241C, strain CIN2, active compounds read low 1 | S. cerevisiae deletion strains, locus YPR119W, strain clb2, active compounds read low 1.01 | S. cerevisiae deletion strains, locus YPR141C, strain kar3, active compounds read low 1.01 | S. cerevisiae deletion strains, locus YPR163C, strain tif3, active compounds read low 1 | S. cerevisiae deletion strains, locus YPR167C, strain met16, active compounds read low 1.01 | S. cerevisiae deletion strains, strain wtn01, active compounds read low 1.02 | S. cerevisiae strains, strain wild type, active compounds read low 1.01
